Assay results from PubChem BioAssay (NCI).
Several values for one entry are separate records, joined by “and”; a condition that tells them apart may be missing. Equal values may be shown once. About 79,000 compounds went through this panel and 15% of them were active in at least one assay; those are over-represented in the sample as a whole. Some structures have more than one record in an assay (separate samples or runs), and their calls can disagree. Activity calls are given as the source filed them. Cut-off read from the data, not from the text of the source: active = growth inhibition above about 70%; inactive = the rest.

Test: NCI Yeast Anticancer Drug Screen. Data for the sgs1 mgt1 strain (AID 161);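 note: 0% = growth of cultures given vehicle only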
Details: S. cerevisiae sgs1 mgt1 strain, stronger effect = higher value
Procedure: Growth inhibition of yeast strains with defined genetic alterations is measured as a screen for potential anti-cancer activity. Selected strains with alterations in DNA damage repair or cell cycle control were exposed to compounds and growth inhibition was measured relative to vehicle treated controls. The strain used in this assay is sgs1 mgt1

[1] = at 5.0 µM (retest, dose inferred, filed as 0.5)
[2] = at 50.0 µM (retest, dose inferred, filed as 5.0)

SMILES	growth inhibition [1]	growth inhibition [2]	growth inhibition (at 50.0 µM)
CC1=NC(=Cc2ccc([N+](=O)[O-])cc2)C(=O)N1n1c(-c2ccccc2)nc2ccccc2c1=O	5% (inactive)	7% (inactive)	45.3% (inactive)
COc1ccc2cc(C(C)=O)c3ccccc3c2c1	1% (inactive)	88% (active)	96.2% (active)
N#CCCC(CCC#N)(CCC#N)C(=O)c1ccccc1	7% (inactive)	8% (inactive)	33.2% (inactive) and -28.8% (inactive)
Nc1cc(F)c2c(c1)Cc1ccccc1-2	-6% (inactive)	84% (active)	82.7% (active)
Cc1c(-c2ccccc2)ccnc1/C=N/NC(N)=S	43% (inactive)	58% (inactive)	65.7% (inactive)
CC(O)CN1CCN(CC(C)O)CC1.[I][Pt+2][I] (configuration not stated)	-1% (inactive)	16% (inactive)	78.9% (active)
CCCCCCCCCCCCCCCC(=O)NCC[N+](C)(C)C	50% (inactive)	99% (active)	99.8% (active)
C[Si]1(C)CN(CCN)C[Si](C)(C)O1	2% (inactive)	0% (inactive)	-15.4% (inactive) and 76.5% (active)
O=C(O)/C(=C(/c1ccccc1)c1ccc(Cl)cc1)c1ccccc1	46% (inactive)	100% (active)	81.8% (active) and 89.8% (active)
O=C1C=CC(=O)c2c1ccc1c3ccccc3n(Cc3ccccc3)c21	41% (inactive)	90% (active)	59% (inactive)
CC1(C)OC2C(O)C(O)C3OC(C)(C)OC3C2O1 (configuration not stated)	-6% (inactive)	2% (inactive)	14.4% (inactive) and 6.4% (inactive)
OC(CN1CCCCC1)c1cc(-c2ccc(Cl)cc2)nc2cc(Cl)ccc12 (configuration not stated)	-4% (inactive)	100% (active)	99.5% (active)
Oc1ccccc1C=Nc1ccccc1N=Cc1ccccc1O	-12% (inactive) and -1% (inactive)	76% (active) and 91% (active)	67.8% (inactive) and 91.3% (active)
COc1cc2c3c(c1)SCCC(=O)N3CCN2	15% (inactive)	15% (inactive)	-22.6% (inactive)
